In PubChem BioAssay AID1159580 (chemical genetic matrix, 2015):
Hit rate of the full screen: of about 5,500 compounds, about 2,000 (36%) were called active. Roughly 18% stayed inconclusive and do not appear here. Cut-off read from the data, not from the text of the source: active = normalized growth mostly below about 0.91 (no sharp cut-off); inconclusive = no clear call, values can overlap the other calls; inactive = mostly above about 0.92. This is one part of the list.

Assay: chemical genetic growth profiling, strain panel (AID 1159580);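 note: tested at 20 µM; growth read once vehicle control cultures reached saturation at 30 °C; 1 = growth at the plate median or of vehicle wells; lower values mean less growth of the strain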
Conditions: growth OD

Measured: normalized growth

COc1ccc(C2Sc3ccccc3N(CCN(C)C)C(=O)C2OC(C)=O)cc1 (stereo not given)
inactive: S. cerevisiae deletion strains, locus YKL009W, strain mrt4, hits give low values 1.04 | S. cerevisiae deletion strains, locus YKL068W, hits give low values 1.02 | S. cerevisiae deletion strains, locus YKL085W, strain MDH1 (second series), hits give low values 1.03 | S. cerevisiae deletion strains, locus YKL085W, strain MDH1, hits give low values 1.03 | S. cerevisiae deletion strains, locus YKL160W, strain elf1, hits give low values 0.972 | S. cerevisiae deletion strains, locus YKL190W, strain CNB1, hits give low values 0.994 | S. cerevisiae deletion strains, locus YKR001C, strain vps1, hits give low values 1.04 | S. cerevisiae deletion strains, locus YKR026C, strain gcn3, hits give low values 0.931 | S. cerevisiae deletion strains, locus YKR091W, strain srl3, hits give low values 0.983 | S. cerevisiae deletion strains, locus YLL001W, strain dnm1, hits give low values 0.944 | S. cerevisiae deletion strains, locus YLL026W, hits give low values 0.983 | S. cerevisiae deletion strains, locus YLL041C, strain sdh2, hits give low values 0.956 | S. cerevisiae deletion strains, locus YLR027C, strain aat2, hits give low values 0.974 | S. cerevisiae deletion strains, locus YLR039C, strain RIC1, hits give low values 1.04 | S. cerevisiae deletion strains, locus YLR058C, strain SHM2, hits give low values 1.01 | S. cerevisiae deletion strains, locus YLR102C, strain apc9, hits give low values 1.04 | S. cerevisiae deletion strains, locus YLR113W, strain HOG1, hits give low values 1.01 | S. cerevisiae deletion strains, locus YLR221C, strain rsa3, hits give low values 0.989 | S. cerevisiae deletion strains, locus YLR258W, strain gsy2, hits give low values 0.974 | S. cerevisiae deletion strains, locus YLR262C, strain YPT6 (second series), hits give low values 0.977 | S. cerevisiae deletion strains, locus YLR262C, strain YPT6, hits give low values 1.04 | S. cerevisiae deletion strains, locus YLR268W, strain sec22, hits give low values 1.03 | S. cerevisiae deletion strains, locus YLR320W, strain mms22, hits give low values 1.02 | S. cerevisiae deletion strains, locus YLR330W, strain CHS5, hits give low values 1.01 | S. cerevisiae deletion strains, locus YLR342W, strain FKS1 (second series), hits give low values 1.02 | S. cerevisiae deletion strains, locus YLR342W, strain FKS1, hits give low values 0.979 | S. cerevisiae deletion strains, locus YLR357W, strain rsc2, hits give low values 0.922 | S. cerevisiae deletion strains, locus YLR370C, strain arc18, hits give low values 0.973 | S. cerevisiae deletion strains, locus YLR371W, strain rom2, hits give low values 1.03 | S. cerevisiae deletion strains, locus YLR384C, strain iki3, hits give low values 0.941 | S. cerevisiae deletion strains, locus YLR418C, strain cdc73, hits give low values 1.06 | S. cerevisiae deletion strains, locus YML016C, strain PPZ1, hits give low values 1.01 | S. cerevisiae deletion strains, locus YML032C, strain rad52, hits give low values 1.06 | S. cerevisiae deletion strains, locus YML120C, strain ndi1, hits give low values 0.982 | S. cerevisiae deletion strains, locus YML124C, strain tub3, hits give low values 1.03 | S. cerevisiae deletion strains, locus YMR058W, strain fet3, hits give low values 0.986 | S. cerevisiae deletion strains, locus YMR078C, strain ctf18, hits give low values 1.04 | S. cerevisiae deletion strains, locus YMR125W, strain sto1, hits give low values 0.896 | S. cerevisiae deletion strains, locus YMR129W, hits give low values 0.975 | S. cerevisiae deletion strains, locus YMR205C, strain PFK2, hits give low values 0.98 | S. cerevisiae deletion strains, locus YMR223W, strain ubp8, hits give low values 1.04 | S. cerevisiae deletion strains, locus YMR231W, strain pep5, hits give low values 0.965 | S. cerevisiae deletion strains, locus YMR263W, strain SAP30, hits give low values 1 | S. cerevisiae deletion strains, locus YMR307W, strain GAS1, hits give low values 1.07 | S. cerevisiae deletion strains, locus YNL067W, strain RPL9B, hits give low values 1.02 | S. cerevisiae deletion strains, locus YNL071W, strain lat1, hits give low values 0.998 | S. cerevisiae deletion strains, locus YNL128W, strain TEP1, hits give low values 1.02 | S. cerevisiae deletion strains, locus YNL153C, strain GIM3, hits give low values 1.01 | S. cerevisiae deletion strains, locus YNL183C, strain NPR1, hits give low values 0.953 | S. cerevisiae deletion strains, locus YNL209W, strain ssb2, hits give low values 0.973 | S. cerevisiae deletion strains, locus YNL233W, strain BNI4, hits give low values 1.01 | S. cerevisiae deletion strains, locus YNL250W, strain rad50, hits give low values 1.07 | S. cerevisiae deletion strains, locus YNL271C, strain bni1, hits give low values 1.04 | S. cerevisiae deletion strains, locus YNL298W, strain CLA4, hits give low values 1.06 | S. cerevisiae deletion strains, locus YNL307C, strain MCK1, hits give low values 1.05 | S. cerevisiae deletion strains, locus YNL322C, strain KRE1 (second series), hits give low values 0.974 | S. cerevisiae deletion strains, locus YNL322C, strain KRE1, hits give low values 1.01 | S. cerevisiae deletion strains, locus YNR049C, strain mso1, hits give low values 0.977 | S. cerevisiae deletion strains, locus YNR052C, strain pop2, hits give low values 1.05 | S. cerevisiae deletion strains, locus YOL006C, strain TOP1, hits give low values 1.07 | S. cerevisiae deletion strains, locus YOL012C, strain htz1 1.17 | S. cerevisiae deletion strains, locus YOL147C, strain pex11, hits give low values 1.04 | S. cerevisiae deletion strains, locus YOR001W, strain rrp6, hits give low values 0.945 | S. cerevisiae deletion strains, locus YOR061W, strain CKA2, hits give low values 1.01 | S. cerevisiae deletion strains, locus YOR069W, strain VPS5, hits give low values 1.01 | S. cerevisiae deletion strains, locus YOR070C, strain gyp1, hits give low values 0.989 | S. cerevisiae deletion strains, locus YOR080W, strain dia2, hits give low values 0.973 | S. cerevisiae deletion strains, locus YOR083W, strain WHI5, hits give low values 0.976 | S. cerevisiae deletion strains, locus YOR106W, strain vam3, hits give low values 0.903 | S. cerevisiae deletion strains, locus YOR136W, strain idh2, hits give low values 1.04 | S. cerevisiae deletion strains, locus YOR144C, strain elg1, hits give low values 1.04 | S. cerevisiae deletion strains, locus YOR184W, strain ser1, hits give low values 1.07 | S. cerevisiae deletion strains, locus YOR231W, strain MKK1, hits give low values 1.01 | S. cerevisiae deletion strains, locus YOR265W, strain rbl2, hits give low values 0.974 | S. cerevisiae deletion strains, locus YOR270C, strain vph1, hits give low values 0.902 | S. cerevisiae deletion strains, locus YOR290C, strain snf2, hits give low values 0.998 | S. cerevisiae deletion strains, locus YOR316C, strain cot1, hits give low values 1.03 | S. cerevisiae deletion strains, locus YPL051W, strain arl3, hits give low values 0.977 | S. cerevisiae deletion strains, locus YPL055C, strain LGE1, hits give low values 1.04 | S. cerevisiae deletion strains, locus YPL078C, strain atp4, hits give low values 0.943 | S. cerevisiae deletion strains, locus YPL106C, strain sse1, hits give low values 0.976 | S. cerevisiae deletion strains, locus YPL240C, strain hsp82, hits give low values 0.972 | S. cerevisiae deletion strains, locus YPL241C, strain CIN2, hits give low values 1.01 | S. cerevisiae deletion strains, locus YPL256C, strain CLN2, hits give low values 0.991 | S. cerevisiae deletion strains, locus YPR119W, strain clb2, hits give low values 1.03 | S. cerevisiae deletion strains, locus YPR141C, strain kar3, hits give low values 1.06 | S. cerevisiae deletion strains, locus YPR163C, strain tif3, hits give low values 1.05 | S. cerevisiae deletion strains, locus YPR167C, strain met16, hits give low values 1.04 | S. cerevisiae deletion strains, strain wtn01, hits give low values 1.03 | S. cerevisiae strains, strain wild type, hits give low values 1.01
